Screens as filed in PubChem BioAssay.
Pf Dd2 inh = blocks in vitro growth of P. falciparum Dd2 | Potency, µM (top dose mostly 28.9 µM), for inactives: at the highest dose activity, negative = inhibition, most hits filed as inhibitors | P. falciparum Dd2 growth, SYBR Green, 72 h | AID 1347417 | 120,000 compounds, 4.3% hits; active = well fitted inhibition curve with a large enough effect;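 note: plate controls were DMSO vehicle for no effect and reference drug for full effect; nearly all actives have a fitted effect of over 65% in size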
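Infected erythrocytes (Dd2, 0.3% parasitemia, 2.5% hematocrit final) are added to compound in RPMI-1640/Albumax II medium, grown 72 h at 37C in low oxygen, then lysed with saponin/Triton-X containing SYBR Green and read by fluorescence.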
* = called active by the depositor; i = inactive; [ ] = dose if it differs, or a comment. This excerpt belongs to a sample that is enriched for hits. Potency is the fitted concentration of half-maximal effect.

SMILES	Pf Dd2 inh
COC1CN(C2CCN(C(=O)Cc3ccccc3)CC2)C12CCOCC2 (centres undefined)	i
CC(=O)NCC(=O)N1CCC(N2C(=O)C(OCC3CC3)C23CCCCC3)CC1 (centres undefined)	-21.1%
Cc1cnc(-c2ccncc2)n1CCNC(=O)CCC1CCCC1	-2.1%
Cc1ccc(C(=O)N2CCc3cn(C)c4cccc(c34)C2)cc1	-23.1%
CCN(CC)Cc1ccc2c(c1)CN(C(=O)COc1ccc(C)cc1)CCO2	2.82µM*
O=C1CCCCCN1C1CCN(Cc2ccsc2)CC1	7.08µM*
Cc1ccc(OCC(=O)N2CCC3(CC2)CC(N(C(=O)NC(C)C)C2CC2)CCO3)cc1 (centres undefined)	i
CCCN(C)C(=O)c1c(-c2ccccc2)noc1[C@H](C)O	-2.4%[44.1 µM]
COc1ccc(-c2nc(CN3CCN(CCO)CC3)c(C)o2)c2ccccc12	11.2µM*
Fc1ccc(CN2CCCC3(CC(c4cccc(C(F)(F)F)c4)=NO3)C2)cc1 (centres undefined)	-15.8%
CCc1nc2c(c(-c3ccc(Cl)cc3)n1)CN(Cc1ccc(C)cc1)CC2	-17.3%
Cc1cccc(NC(=O)Cn2nnc(C(=O)NCc3ccco3)c2N)c1	24.7%
COc1ccccc1NC(=O)c1c(NC(=O)c2ccccc2F)sc2c1CCC2	49.3%
CCN(CC)Cc1ccc2c(c1)CNCCO2	-24.4%
CCc1c(C)c(C#N)c2nc3ccccc3n2c1Nc1cccc(C(F)(F)F)c1	2.24µM*
O=Cc1cccc(N2CCN([S+](=O)([O-])C3CC3)CC2=O)c1	-17.9%
CN(C)c1ccc(CN2CCCC3(CC(c4cccc(C(F)(F)F)c4)=NO3)C2)cc1 (centres undefined)	6.6%
COC(=O)c1c(NC(=O)/C=C/c2ccc(OC)c(OC)c2)sc2c1CCC2	6.3%
CCC(=O)N1CCN(c2nc3c(s2)CC(C(=O)Nc2ccc(OC)c(F)c2)CC3)CC1 (centres undefined)	-28.9%
Cc1cccc(-c2cnc3[nH]cc(CC(N)=O)c3c2)c1	i
COc1ccccc1CNC(=O)c1ccc2c(c1)C(O)CCCCCN2C (centres undefined)	i
O=C(c1cccc(Cn2cccn2)c1)N1CC[C@H](CO)[C@H](O)C1	2.3%
NC(=O)CCC[C@H]1NC[C@@H]2C[C@H]1CN(Cc1ccccc1)C2	-24.3%
COc1cccc(N2C(=O)NC(=NC3CCCC3)C23CCN(Cc2cccn2C)C3)c1 (centres undefined)	10µM*
Cc1nc(CN2CC3(CCN(C)C3)c3cc(C(=O)NCc4cccs4)ccc32)cs1 (centres undefined)	-3.3%[44.1 µM]
SMILES	Pf Dd2 inh
CN(CC1CCOCC1)C(=O)c1ccc(F)cc1Cl	i
COc1cccc(-c2cc3c(=O)n(CCNC(=O)Cc4ccsc4)ccn3n2)c1	-8.4%
Cc1ccc(C2Cn3nnc(C(=O)N4CCC(C(=O)Nc5ccccc5)CC4)c3CO2)cc1 (centres undefined)	i
CCN1CCC2(CCC1=O)CN(Cc1nc(CCOC)no1)CCN2C (centres undefined)	-20.3%
COCC[C@]1(O)CCN(C(=O)c2csc(CN(C)C)n2)C[C@H]1C	0.0%
Cc1cccc(N2CCN(C(=O)c3noc(-c4ccc5c(c4)OCO5)n3)CC2)c1C	13.6%
COC[C@@H]1CN(C(=O)COc2cccc(C)c2)C[C@H]1c1ccccn1	-0.7%
COc1cccc(-c2noc(N3CCCC3)n2)c1OC	-5.3%
CC1CCCN(Cc2cn3c(-c4cccc(Br)c4)nnc3s2)C1 (centres undefined)	21.6%
c1ccc(C(c2cccs2)c2c[nH]c3ccccc23)cc1 (centres undefined)	-20.0%
O=C(NCc1ccc(F)cc1Cl)c1noc(-c2ccc3c(c2)OCO3)n1	75.9%
Cc1ccc(C2Cn3nnc(-c4noc(-c5ccccc5F)n4)c3CO2)cc1 (centres undefined)	i
O=[S+]([O-])(c1ccccc1)N1CC2(CCCN2Cc2cccnc2)Cc2ccccc21 (centres undefined)	11.2µM*
Cc1cccc([C@H]2C[C@@H](O)[C@@H](O)[C@@H]2NC(=O)c2ccccc2)c1	-7.1%[44.1 µM]
c1coc(CNC2(Cc3cc(CN4CCOCC4)on3)COC2)c1	14.5%[44.1 µM]
CC[C@H]1CN(C(=O)Nc2cccc(C(F)(F)F)c2)CC[C@H]1CC(=O)NCc1ccc(OC)c(OC)c1	7.3%
COCCN1C[C@H]2CN(C(=O)C3CC3)CCN2C1=O	0.6%[44.1 µM]
N#Cc1ccc(CN2CCC3(CC2)COc2ccccc2NC3=O)cc1	10µM*
O=C(c1ccccc1)N1CCC2(CC1)C(=NC1CCCCC1)NC(=O)N2c1cc(F)cc(F)c1	-9.2%
CCOc1ccccc1CN1CCCN(Cc2ccncc2)C(c2ccccc2)CC(=O)NCC1 (centres undefined)	1.26µM*
CCC[C@@H]1CN(S(=O)(=O)c2ccc(OC(F)F)cc2)C[C@H]1N(C)C	5.62µM*
CCN(CCCNC(=O)c1cc2c(=O)n(CC)c3ccccc3c2s1)c1ccccc1	-1.1%
CCc1ccc(NC(=O)Cn2ccn3nc4c(c3c2=O)CC(C)CC4)cc1 (centres undefined)	i
COc1ccc(CN2C(=O)C3(CCOCC3)CC2c2nnnn2C(C)(C)C)c(OC)c1 (centres undefined)	-22.1%
COc1ccc(CC(=O)NCc2cccc(SC)c2)cc1	-31.5%
SMILES	Pf Dd2 inh
COc1cccc(-c2nc3cc4c(cc3cc2CN2CCOCC2)OCO4)c1OC	-29.6%
COc1cc(CN2CCc3nc(N(C)C)[nH]c(=O)c3CC2)cc(OC)c1OC	-9.3%[5.79 µM]
O=C(CCn1cnnn1)N1CCCC(CCc2cccc(C(F)(F)F)c2)C1 (centres undefined)	-15.7%
CCCn1c(C)cnc1CCNC(=O)CCC1CCCC1	2.51µM*
CCN1CC(c2ccccc2)CC2(CCN(C(=O)c3cnc(C)nc3)CC2)C1 (centres undefined)	10.9%
COC(=O)[C@H](NC(=O)[C@@H]1C[C@H](NC(=O)Nc2ccc(F)cc2F)CN1C(=O)CSC)C(C)C	-7.2%
FC(F)(F)c1ccc2c(c1)nc1n2[C@@H](CNCc2cccnc2)COC1	i
O=C([C@@H]1C[C@H](Oc2ccccc2)CN1S(=O)(=O)c1ccccc1)N1CCCC1	-9.2%
COC(=O)CNC(=O)c1nc(-c2ccc(Cl)cc2Cl)c2ccccn12	21.3%
COc1ccc(C(=O)c2oc3ccccc3c2NC(=O)c2ccc(F)cc2)cc1	33.8%[5.79 µM]
CCN(Cc1cccc(OCCO)c1)CC1CCCN(CCc2cccc(OC)c2)C1 (centres undefined)	10µM*
Cc1nc(NCc2ccc(C(=O)N3CCCCC3)cc2)cc(C2CC(N)C2)n1 (centres undefined)	-6.4%
